Some test systems named below: SR leukemia; RPMI-8226 leukemia; OVCAR-8 ovarian; OVCAR-5 ovarian; SK-OV-3 ovarian; IGROV1 ovarian; OVCAR-3 ovarian; HS 578T breast; NCI/ADR-RES ovarian; T-47D breast; BT-549 breast; MDA-MB-435 melanoma; SW-620 colon; MCF7 breast; HCT-116 colon; HCC-2998 colon; KM12 colon; OVCAR-4 ovarian.
Common to all, as to assay: NCI-60 one-dose screen, 48 h (100 = growth as untreated, 0 = no growth, -100 = all killed)
Holding throughout (conditions): 10 µM unless noted

About 83,000 compounds went through this panel and 20% of them were active in at least one assay; those are over-represented in the sample as a whole.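 Plates (96-well) were seeded with cells, treated with compound at one concentration, and incubated for 48 hours before percent growth was determined.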 Values without a mark were called inactive. The source made the active and inactive calls. The calls were made as follows: active = growth percent below 10; inactive = the rest.

On to `COC(=O)c1n[nH]c2ccc3nc(-c4cn[nH]c4C(F)(F)F)c4c(c3c12)CCCC4`, for which the growth is 11.9% in the experiment on SR leukemia; 57.5% in the experiment on RPMI-8226 leukemia; 34.6% with OVCAR-8 ovarian; 70.2% in the experiment with OVCAR-5 ovarian; 15.3% in the experiment on SK-OV-3 ovarian; 19.5% with IGROV1 ovarian. For the same molecule, the growth is 56.4% in the experiment with OVCAR-3 ovarian; 9.88% (active) with HS 578T breast; 83.7% with NCI/ADR-RES ovarian; 57% in the experiment on T-47D breast; 35.5% in the experiment with BT-549 breast; 39.3% in the experiment on MDA-MB-435 melanoma. In addition, the growth in the experiment on SW-620 colon was 28.3%; in the experiment with MCF7 breast it was 53%; in the experiment on HCT-116 colon, 22.9%; in the experiment on HCC-2998 colon, 15.7%; with KM12 colon, 26.8%.

On to `COc1ccccc1Nc1nc2c(s1)C1=CC[C@H]3[C@@H]4CC[C@H]([C@H](C)CCCC(C)C)[C@@]4(C)CC[C@@H]3[C@@]1(C)CC2`, for which the growth in the experiment with SR leukemia is 108%; in the experiment on RPMI-8226 leukemia, 111%; in the experiment with OVCAR-8 ovarian, 103%; in the experiment with OVCAR-5 ovarian, 106%; in the experiment on SK-OV-3 ovarian, 101%; with IGROV1 ovarian, 99.2%. The growth is 103% in the experiment with OVCAR-3 ovarian; 105% in the experiment on HS 578T breast; 96.1% in the experiment with NCI/ADR-RES ovarian; 105% in the experiment with T-47D breast; 110% with BT-549 breast; 103% with MDA-MB-435 melanoma. Also, the growth in the experiment on SW-620 colon is 101%; in the experiment with MCF7 breast, 113%; in the experiment with HCT-116 colon it was 102%; in the experiment on HCC-2998 colon, 101%; in the experiment on KM12 colon it was 101%.

In the case of `CCO/C=N/C1=C(C#N)C(c2ccc(OC)cc2)c2sc3c(F)cccc3c2O1` (stereo not given), the growth was 25.5% in the experiment on SR leukemia; 7.6% (active) in the experiment on RPMI-8226 leukemia; 36.5% in the experiment on OVCAR-8 ovarian; 63.8% with OVCAR-5 ovarian; 64.8% in the experiment with OVCAR-4 ovarian; 49.6% in the experiment with SK-OV-3 ovarian. In addition, the growth in the experiment on OVCAR-3 ovarian is 8.12% (active); with HS 578T breast, 4.04% (active); in the experiment with NCI/ADR-RES ovarian it was 16.9%; in the experiment with T-47D breast it was 35.4%; in the experiment with BT-549 breast it was 49.8%; with MDA-MB-435 melanoma, -42.8% (active). Besides, the growth with SW-620 colon was 22.4%; in the experiment on HCT-116 colon, 33.8%; in the experiment with HCC-2998 colon it was 70.8%; in the experiment on KM12 colon, 25.3%.

Turning to `COc1ccc(-c2nnc3n(C)c(=O)c4ccccc4n23)cc1N`, the growth with SR leukemia is 21.7%; in the experiment with RPMI-8226 leukemia, 20%; in the experiment on OVCAR-8 ovarian, 33.6%; in the experiment on OVCAR-5 ovarian, 45.2%; in the experiment on SK-OV-3 ovarian it was 22%; in the experiment on IGROV1 ovarian, 51.9%. The growth in the experiment with OVCAR-3 ovarian is 6.12% (active); in the experiment on HS 578T breast, 32%; with NCI/ADR-RES ovarian it was 22.8%; with T-47D breast it was 24.2%; in the experiment on BT-549 breast, 31.2%; with MDA-MB-435 melanoma, -19.6% (active). Also, the growth in the experiment on SW-620 colon is 20.3%; in the experiment on MCF7 breast, 18.6%; with HCT-116 colon, 20.2%; in the experiment on HCC-2998 colon, 49.7%; in the experiment with KM12 colon it was 28.3%.

In the case of `Oc1c(Cl)cc(Cl)c2ccc(Cn3cc(-c4cc(F)cc(F)c4)nn3)nc12`, the growth with SR leukemia was -22.2% (active); with RPMI-8226 leukemia, 5.12% (active); with OVCAR-8 ovarian it was 69.6%; in the experiment on OVCAR-5 ovarian, 91%; in the experiment with SK-OV-3 ovarian it was 108%; with IGROV1 ovarian, 85.8%. The growth in the experiment with OVCAR-3 ovarian is 2.47% (active); in the experiment on HS 578T breast, 88.5%; with NCI/ADR-RES ovarian, 108%; in the experiment with T-47D breast, 40.4%; in the experiment on BT-549 breast, 70.9%; with MDA-MB-435 melanoma, 60.8%. The growth with SW-620 colon was 4.81% (active); in the experiment on MCF7 breast, 34.4%; in the experiment on HCT-116 colon, 5.12% (active); in the experiment on HCC-2998 colon, 103%; in the experiment on KM12 colon it was 102%.

As to `COc1ccc2cc(-c3ccc(NC(C)=O)c(=O)o3)ccc2c1`, the growth in the experiment on SR leukemia is 88.2%; in the experiment with RPMI-8226 leukemia it was 96.3%; in the experiment on OVCAR-8 ovarian, 97.1%; with OVCAR-5 ovarian, 95%; in the experiment with SK-OV-3 ovarian, 94.6%; with IGROV1 ovarian, 108%. The growth with OVCAR-3 ovarian was 101%; with HS 578T breast, 93.8%; with NCI/ADR-RES ovarian it was 103%; with T-47D breast it was 87.3%; with BT-549 breast, 101%; with MDA-MB-435 melanoma it was 107%. Also, the growth is 96.6% in the experiment with SW-620 colon; 89.9% in the experiment on MCF7 breast; 90.3% in the experiment with HCT-116 colon; 102% in the experiment with HCC-2998 colon; 97% in the experiment on KM12 colon.

As to `COC(C(=O)[C@@H](O)[C@@H](C)O)[C@@H]1Cc2cc3cc(O[C@H]4C[C@@H](O[C@H]5C[C@@H](O)[C@H](O)C(C)O5)[C@H](O)C(C)O4)c(C)c(O)c3c(O)c2C(=O)[C@H]1O[C@H]1C[C@@H](O[C@H]2C[C@@H](O[C@H]3C[C@@H](O)[C@H](OC)C(C)O3)[C@@H](O)C(C)O2)[C@H](O)C(C)O1` (stereo not given in full), the growth in the experiment on SR leukemia is 3.51% (active); in the experiment on RPMI-8226 leukemia it was 0.837% (active); in the experiment with OVCAR-8 ovarian, 7.56% (active); in the experiment on OVCAR-5 ovarian, 14.8%; in the experiment with SK-OV-3 ovarian, 19.1%; in the experiment on IGROV1 ovarian, 16.9%. For the same molecule, the growth was 5.62% (active) in the experiment with OVCAR-3 ovarian; 20.3% in the experiment with HS 578T breast; 59.5% in the experiment with NCI/ADR-RES ovarian; -0.919% (active) with T-47D breast; -22.9% (active) in the experiment with BT-549 breast; -54.2% (active) in the experiment with MDA-MB-435 melanoma. Moreover, the growth with SW-620 colon was 11.3%; in the experiment on MCF7 breast it was 6.29% (active); in the experiment on HCT-116 colon, 12.1%; with HCC-2998 colon, 1.1% (active); in the experiment with KM12 colon, 13.7%.

In the case of `O=[N+]([O-])c1ccc(-c2nc(N3CCOCC3)c3c4c(sc3n2)CCCC4)cc1`, the growth in the experiment on SR leukemia was 76.4%; in the experiment on RPMI-8226 leukemia it was 109%; with OVCAR-8 ovarian it was 99.8%; in the experiment on OVCAR-5 ovarian it was 95.4%; in the experiment on SK-OV-3 ovarian, 81.2%; in the experiment on IGROV1 ovarian, 75.2%. Besides, the growth in the experiment with OVCAR-3 ovarian is 93.8%; in the experiment with HS 578T breast it was 90.7%; with NCI/ADR-RES ovarian, 102%; in the experiment with T-47D breast, 83.5%; in the experiment with BT-549 breast it was 82.3%; in the experiment on MDA-MB-435 melanoma, 99.1%. Moreover, the growth in the experiment with SW-620 colon was 95.1%; in the experiment with MCF7 breast, 73.1%; with HCT-116 colon, 68.1%; in the experiment on HCC-2998 colon it was 102%; in the experiment on KM12 colon, 95.5%.

These data come from PubChem BioAssay (NCI).
